From PubChem BioAssay (EPA / NIEHS)
Records with an inconclusive call do not appear. Activity calls are given as the source filed them. Rule for the calls: active = hit-call score of the fitted dose curve at least 0.9, where 1 is the maximum; inconclusive = response in the unintended direction; inactive = score below 0.9.

Target: human Adenosine Transporter (Adot), SLC29A1 (gene 2030) (UniProt Q99808)
Assay: NVS_TR_hAdoT: NovaScreen (NVS) Transporter Assay for human Adenosine Transporter (Adot) (AID 2283368)
How it was run: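 U937-derived membranes, cell-free radioligand binding, filter scintillation 1 h after dosing. 25 uM duplicate screen; hits (e.g. 30% inhibition) run in concentration-response up to 50 uM; loss of signal versus DMSO.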

Chain of human Adenosine Transporter (Adot), SLC29A1 (gene 2030) (Q99808 whole entry, looked up): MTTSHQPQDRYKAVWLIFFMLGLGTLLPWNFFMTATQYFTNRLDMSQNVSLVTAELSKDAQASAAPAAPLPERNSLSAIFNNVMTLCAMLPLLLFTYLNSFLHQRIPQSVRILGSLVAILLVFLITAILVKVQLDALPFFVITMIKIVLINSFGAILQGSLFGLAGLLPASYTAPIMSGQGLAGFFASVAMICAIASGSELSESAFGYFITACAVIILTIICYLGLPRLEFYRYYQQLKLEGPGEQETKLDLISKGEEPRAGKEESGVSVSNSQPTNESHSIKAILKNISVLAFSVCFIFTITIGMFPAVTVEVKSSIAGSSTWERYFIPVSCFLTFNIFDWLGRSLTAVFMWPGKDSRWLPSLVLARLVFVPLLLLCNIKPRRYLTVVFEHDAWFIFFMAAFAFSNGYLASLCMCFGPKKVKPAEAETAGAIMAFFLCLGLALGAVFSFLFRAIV

| Compound | AC50 | outcome |
| --- | --- | --- |
| CCCCC(CC)COC(=O)CCCCCCCCC(=O)OCC(CC)CCCC (configuration not stated) | 39.9 µM (active) |  |
| O=C(O)c1cccc(Oc2ccccc2)c1 |  | inactive |
| Fc1ccccc1[C@@H](F)COC1CCC(Nc2ncnc3[nH]ncc23)CC1 (some centres not stated) | 5.08 µM (active) |  |

Test system: guinea pig Dopamine Transporter (DAT), gene 100714898
Assay: NVS_TR_gDAT: NovaScreen (NVS) Transporter Assay for guinea pig Dopamine Transporter (DAT) (AID 2283369);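 note: active compounds lower bound radioligand signal relative to DMSO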
How it was run: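 Guinea pig striatal membranes, cell-free radioligand binding with filter-based scintillation counting, read 2 h after dosing. Loss of signal versus DMSO baseline; single-concentration primary (25 uM) then concentration-response up to 50 uM.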

| Compound | AC50 |
| --- | --- |
| CN(C)c1ccc(N=NS(=O)(=O)O)cc1 | 27.1 µM (active) |
| O=C(O)CC(O)C(=O)O (configuration not stated) | 5.6 µM (active) |
| O=c1[nH]c2ccc(S(=O)CCN3CCC(Cc4ccc(F)cc4)CC3)cc2o1 (configuration not stated) | 6.75 µM (active) |
| CCOC(=O)COc1ccc2c(c1)CC(NCC(O)c1cccc(Cl)c1)CC2 (configuration not stated) | 10.6 µM (active) |

Target: Peroxisome proliferator-activated receptor gamma (Homo sapiens) (UniProt P37231)
Sequence (P37231 whole entry, looked up): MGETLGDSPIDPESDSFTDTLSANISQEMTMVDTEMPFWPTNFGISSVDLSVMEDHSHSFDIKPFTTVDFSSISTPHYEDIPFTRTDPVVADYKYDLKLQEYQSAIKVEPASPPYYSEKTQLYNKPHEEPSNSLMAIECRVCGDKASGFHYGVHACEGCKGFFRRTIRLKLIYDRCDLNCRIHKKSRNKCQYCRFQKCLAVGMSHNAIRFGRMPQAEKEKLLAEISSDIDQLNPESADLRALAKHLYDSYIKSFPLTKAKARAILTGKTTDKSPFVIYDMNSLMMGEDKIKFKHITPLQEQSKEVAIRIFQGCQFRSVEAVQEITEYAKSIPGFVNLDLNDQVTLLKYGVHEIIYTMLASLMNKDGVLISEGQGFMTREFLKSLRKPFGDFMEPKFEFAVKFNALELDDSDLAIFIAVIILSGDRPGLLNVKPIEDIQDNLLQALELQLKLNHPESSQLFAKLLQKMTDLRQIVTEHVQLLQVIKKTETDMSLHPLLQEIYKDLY
Assay: NVS_NR_hPPARg: NovaScreen (NVS) Nuclear Receptor Binding Assay for human Peroxisome Proliferator-activated Receptor gamma (PPARg) (AID 2283370)
How it was run: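 Cell-free fluorescence polarization binding to human PPARg protein, read 2 h after dosing. Primary screen in duplicate at 25 uM, actives followed in concentration series; loss of signal relative to DMSO scored.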

| Compound | AC50 | outcome |
| --- | --- | --- |
| O=C(NS(=O)(=O)/C=C/c1ccccc1)c1ccc(F)cc1Cl | 39.6 µM (active) |  |
| CNCc1ccc(NC(=O)c2c[nH]c3c2C(=O)CCC3)cc1 | 5.18 µM (active) |  |
| COC(=O)c1c(Cl)c(Cl)c(C(=O)OC)c(Cl)c1Cl |  | inactive |
| COc1ccc(/C=C/S(=O)(=O)NC(=O)c2ccc(C)cc2Cl)cc1 | 41.3 µM (active) |  |
| CC(C)=CCC/C(C)=C/CO |  | inactive |
| CC(C)=CCC/C(C)=C\CO |  | inactive |
| CCCCC(CC)COC(=O)c1ccc(C(=O)OCC(CC)CCCC)cc1 (configuration not stated) |  | inactive |
| O=c1[nH]c2ccc(S(=O)CCN3CCC(Cc4ccc(F)cc4)CC3)cc2o1 (configuration not stated) |  | inactive |
| CC/C(=C\C(=N/O)C(N)=O)C(C)[N+](=O)[O-] (configuration not stated) |  | inactive |
| CCN(C(=O)c1cc(C)cc(OC[C@H](C)Nc2ccncc2)c1)C(C)C |  | inactive |
| CC(C)=CCCC(C)CCO (configuration not stated) |  | inactive |
| CC(C)(O)c1coc(S(=O)(=O)NC(=O)Nc2c3c(cc4c2CCC4)CCC3)c1 |  | inactive |
| O=C(O)c1cccc(Oc2ccccc2)c1 |  | inactive |
| CC(C)c1cccc(C(C)C)c1N1C(=O)c2ccc(O)cc2C1=O | 16.1 µM (active) |  |
| Clc1nc(Cl)c(Cl)c(Cl)c1Cl |  | inactive |
| C=CC(=C)CCC=C(C)C |  | inactive |
| Cc1c(-c2cccnc2)c2ccccc2n1CCCCC(=O)O |  | inactive |

Target: human Serotonin Transporter (SERT), SLC6A4 (gene 6532) (UniProt P31645)
Sequence (P31645 whole entry, looked up): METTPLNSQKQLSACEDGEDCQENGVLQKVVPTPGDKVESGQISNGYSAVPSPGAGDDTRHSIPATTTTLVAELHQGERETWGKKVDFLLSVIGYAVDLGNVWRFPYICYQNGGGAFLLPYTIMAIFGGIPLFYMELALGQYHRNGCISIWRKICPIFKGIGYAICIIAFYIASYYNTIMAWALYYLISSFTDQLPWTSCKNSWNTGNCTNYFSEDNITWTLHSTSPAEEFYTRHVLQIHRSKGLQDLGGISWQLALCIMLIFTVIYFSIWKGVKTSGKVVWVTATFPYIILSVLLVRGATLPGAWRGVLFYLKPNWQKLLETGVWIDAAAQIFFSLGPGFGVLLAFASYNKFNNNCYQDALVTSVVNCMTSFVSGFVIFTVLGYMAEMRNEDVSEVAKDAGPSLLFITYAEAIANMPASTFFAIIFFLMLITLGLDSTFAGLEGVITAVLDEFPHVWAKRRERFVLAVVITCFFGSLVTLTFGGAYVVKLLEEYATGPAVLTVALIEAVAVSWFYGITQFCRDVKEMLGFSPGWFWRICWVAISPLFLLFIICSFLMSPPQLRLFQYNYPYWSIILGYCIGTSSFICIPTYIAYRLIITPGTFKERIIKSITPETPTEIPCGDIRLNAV
Assay: NVS_TR_hSERT: NovaScreen (NVS) Transporter Assay for human Serotonin Transporter (SERT) (AID 2283372)
How it was run: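 Radioligand binding to native SERT in human platelet membranes, read by filter-based scintillation counting 1 h after dosing. Primary screen in duplicate at 25 uM; actives followed up in concentration series; loss of signal versus DMSO baseline.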

| Compound | AC50 | outcome |
| --- | --- | --- |
| COCCOc1cc2cc(C(=O)NC3CCN(C(C)C)CC3)n(CC(=O)Nc3ccc(Cl)cn3)c2cn1 | 15.4 µM (active) |  |
| CCOC(=O)COc1ccc2c(c1)CC(NCC(O)c1cccc(Cl)c1)CC2 (configuration not stated) |  | inactive |
| CCCN(C1CCN(C(=O)C2CCNCC2)CC1)[C@@H]1CCc2ccc(OC)cc2C1 | 10.3 µM (active) |  |
